What all share (format): functional
For experiment [1], the target named is Solute carrier family 2, facilitated glucose transporter member 1 (Homo sapiens) (UniProt P11166). In words: ST_JUDE_LEISH: Cytotoxicity at 2uM final concentration against transgenic Leishmania Mexicana promastigotes LmGLUT1 that are glucose transport deficient and complemented with the human glucose transporter GLUT1. Activity is measured by DNA content using SYBR green in vitro.

Experiment [2] addresses Hexose transporter 1 (Plasmodium falciparum) (UniProt O97467). Description: ST_JUDE_LEISH: Cytotoxicity at 2uM final concentration against transgenic Leishmania Mexicana promastigotes LmPfHT that are glucose transport deficient and complemented with the Plasmodium falciparum hexose transporter. Activity is measured by DNA content using SYBR green in vitro.
Experiment [3] addresses Glucose transporter (Leishmania mexicana) (UniProt O61059). Description: ST_JUDE_LEISH: Cytotoxicity at 2uM final concentration against transgenic Leishmania Mexicana promastigotes LmGT2 that are glucose transport deficient and complemented with the L. Mexicana glucose transporter 2. Activity is measured by DNA content using SYBR green in vitro.

Experimental findings from ChEMBL document CHEMBL3433997, “St. Jude Leishmania screening dataset” (2016) are described below.

In general, inhibition refers to the change of the read-out against control, counted positive when it falls.

Molecules are shown by their SMILES.

Solute carrier family 2, facilitated glucose transporter member 1 (Homo sapiens), sequence (P11166 whole entry): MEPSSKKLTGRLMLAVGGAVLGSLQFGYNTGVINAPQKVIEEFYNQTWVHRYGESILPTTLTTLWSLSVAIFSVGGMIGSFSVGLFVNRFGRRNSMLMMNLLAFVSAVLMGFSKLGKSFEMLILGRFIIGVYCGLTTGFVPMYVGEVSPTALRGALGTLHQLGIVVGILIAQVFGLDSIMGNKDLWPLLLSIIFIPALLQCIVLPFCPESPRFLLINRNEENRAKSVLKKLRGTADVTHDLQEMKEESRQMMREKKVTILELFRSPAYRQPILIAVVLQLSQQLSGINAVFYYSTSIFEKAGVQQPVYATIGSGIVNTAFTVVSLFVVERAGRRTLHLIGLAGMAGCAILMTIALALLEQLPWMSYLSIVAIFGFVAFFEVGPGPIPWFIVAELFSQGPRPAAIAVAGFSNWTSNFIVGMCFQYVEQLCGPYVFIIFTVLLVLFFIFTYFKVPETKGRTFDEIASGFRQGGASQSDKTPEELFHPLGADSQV

Take `O=C(Nc1ccc(Cl)c(Cl)c1)N(Cc1ccccc1Br)C1CCNCC1`: the values for the inhibition in experiment [1], in experiment [2] and in experiment [3] were 0.5%, 3.45% and 0.68%, respectively.
On the same counts, the results for `Cc1cccc2nc(-c3ccc(-c4cccc(CNCc5ccccc5)c4)s3)[nH]c12` are -1.26%, -0.6% and -0.69%.
As for `Cc1cc(Nc2ncc(Cl)c(Nc3ccccc3C(N)=O)n2)n[nH]1`, the inhibition in experiment [1] is -1.31%; in experiment [2], 2.51%; in experiment [3], 3.02%.
As for `CCCCCCCc1c(C)nc2cccc(OC)c2c1O`, the inhibition worked out at 47.3% in experiment [1], 59.4% in experiment [2] and 33.9% in experiment [3].
The like results for `CCc1cn(C)c2c(N3CCCC3=O)cc(C(=O)N[C@@H](Cc3ccccc3)[C@H](O)CNC(C)(C)c3cccc(C(F)(F)F)c3)cc12` were, in that order, 4.78%, 3.46% and -1.12%.
The like results for `CC(Cc1ccc(NC(=O)c2ccc(NCCc3ccccc3)cc2)cc1)NCCc1cccc(Cl)c1` (stereo not drawn) were, in that order, -0.04%, -0.81% and -1.31%.
The like results for `O=C(Nc1ccc(Cl)c(C(F)(F)F)c1)c1ccc(C(=O)Nc2ccc(Cl)c(C(F)(F)F)c2)cc1` were, in that order, -2.43%, 1.08% and 0.39%.
On to `CCOC(=O)C1=C(C)NC2=C(C(=O)CC(C)(C)C2)C1c1ccc(Cl)cc1` (stereo not drawn), for which the values for the inhibition in experiment [1], in experiment [2] and in experiment [3] were -1.57%, 0.77% and 0.29%, respectively.
On the same counts, the results for `CN1CCCN(Cc2ccc(-c3cccc(NC(=O)c4cccc(Cl)c4)c3)cc2)CC1` are 16.5%, 9.2% and 9.24%.
The like results for `COc1cc(C(=O)NC2CC(C)(C)N(C)C(C)(C)C2)ccc1-c1cc2cc(Cl)c(Cl)cc2[nH]1` were, in that order, 1.97%, -1.54% and 2.48%.
On the same counts, the results for `COc1cc2nc(NCCc3ccccc3)nc(NC(C)c3ccccc3)c2cc1OC` (stereo not drawn) are 7.18%, 6.76% and 3.19%.
Turning to `O=C(Nc1ccc(C(=O)N2CCN(CCN3CCN(c4cccc(C(F)(F)F)c4)CC3)CC2)cc1)c1ccc(C(F)(F)F)cc1`, the inhibition was 2.54% in experiment [1], 2.63% in experiment [2] and 1.69% in experiment [3].
On the same counts, the results for `Cc1ccc2nc(C)cc(N/N=C/c3ccccc3[N+](=O)[O-])c2c1` are 10.8%, 6.78% and 7.96%.
The like results for `O=C(NCCCCCN1CCC(c2c[nH]c3ccccc23)CC1)Nc1cccc(Br)c1` were, in that order, 8.56%, 7.56% and 5.45%.
The like results for `CC(C)[C@H](NC(=O)c1ccc(O)c(-c2cccc(C(F)(F)F)c2)c1)C(=O)NCCN1CCCCC1` were, in that order, -0.28%, -0.52% and 0.62%.
For `O=C(Nc1n[nH]c2nc(-c3ccco3)c(Br)cc12)c1ccc(CN2CCCC2)cc1`, the results for the inhibition in experiment [1], in experiment [2] and in experiment [3] were 1.9%, 3.71% and 3.01%, respectively.
Turning to `CC(=O)Nc1cc(C(=O)Nc2cccc(-c3csc(-c4nc5ccccc5[nH]4)c3)c2)ccc1C`, the inhibition in experiment [1] turned out to be 10.5%; in experiment [2] it was 9.84%; in experiment [3] it was 9.18%.
In the case of `C=CCc1c(C(=O)NCC23CC4CC(CC(C4)C2)C3)nc2ccccc2c1O`, the inhibition in experiment [1] was -2.74%; in experiment [2], 0.27%; in experiment [3], 3.24%.
On the same counts, the results for `CC1CN(c2cnn(Cc3ccc(NC(=O)Nc4ccc(-c5ccccc5)cc4)cc3)c(=O)c2Cl)CC(C)N1` (stereo not drawn) are 1.43%, 0.34% and -1.78%.
In the case of `O=C(C=Cc1ccc(Cl)c(Cl)c1)NCCCCCN1CCC(CCNC(=O)c2ccc3c(c2)OCO3)CC1`, the inhibition in experiment [1] is 5.94%; in experiment [2] it was 5.12%; in experiment [3], 5.57%.
As to `COc1ccc(C2CC(=O)C3=C(C2)NC(C)=C(C(=O)OC2CCCC2)C3c2cccc(O)c2)cc1` (stereo not drawn), the inhibition is 0.09% in experiment [1], 0.95% in experiment [2] and -0.53% in experiment [3].
On the same counts, the results for `NC1=NC(c2ccccc2)N(c2ccccc2)C(N)=N1` (stereo not drawn) are 1.99%, -4.07% and -0.58%.
Turning to `CCc1cn(C)c2c(N3CCCC3=O)cc(C(=O)N[C@@H](Cc3ccccc3)[C@H](O)CNC3CCCCC3)cc12`, the figures for the inhibition in experiment [1], in experiment [2] and in experiment [3] were 10.2%, 11% and 11.5%, respectively.
On the same counts, the results for `FC(F)(F)c1ccc2[nH]c(-c3ccc(-c4ccc(CNCC5CCCO5)cc4)cc3)nc2c1` (stereo not drawn) are 3.49%, 2.61% and 1.84%.
The like results for `CN1CCN(Cc2ccc(-c3ccc4c(Nc5ccc(Oc6ccccc6)cc5)ccnc4c3)o2)CC1` were, in that order, -0.9%, -0.3% and 0.49%.
The like results for `COc1ccc(-c2cccc(NC(=O)c3cccc(C#N)c3)c2)cc1CN1CCNCC1` were, in that order, 11%, 11.2% and 10.6%.
As to `Cc1cc(N2CCCC2)nc(Nc2ccc(NC(=O)Cc3ccccc3)cc2)n1`, the inhibition in experiment [1] is 88.4%; in experiment [2], 95.2%; in experiment [3], 72.3%.
The like results for `COc1ccccc1CCNc1nc(C)cc(NCCC(=O)NCCOc2ccccc2)n1` were, in that order, 5.24%, 7.33% and 2.01%.
Take `Cc1ccc(Cc2c(C)nc3nc(N)nc(N)c3c2C)cc1`: the inhibition in experiment [1] amounted to 69.9%; in experiment [2] it was 73.4%; in experiment [3] it was 54.4%.
On the same counts, the results for `O=C(Nc1ccc(Cn2ncc(N3CCCNCC3)c(Cl)c2=O)cc1)Nc1cc(F)cc(C(F)(F)F)c1` are 2.7%, 3.7% and 0.99%.
On the same counts, the results for `CN1CCN(c2cccc(-c3nnc(-c4cccc(OCC(=O)NCc5ccc(C(F)(F)F)cc5)c4)o3)c2)CC1` are 1.77%, 1.65% and 2.47%.
Turning to `CS(=O)(=O)c1ccccc1CNC(=O)c1ccc(-c2cccc(-c3nc4cc(C(F)(F)F)ccc4[nH]3)c2)cc1`, the inhibition in experiment [1] is 2.96%; in experiment [2], 2.74%; in experiment [3] it was 2.22%.
For `O=c1cc(NCCC(CNCc2cc3ccccc3o2)NCc2cc(Br)cc(Br)c2)[nH]c2ccccc12` (stereo not drawn), the inhibition in experiment [1] came to 0.2%; in experiment [2], 0.33%; in experiment [3], 2.33%.
On to `COc1ccccc1-c1nc2c(ccc3nc(N)nc(N)c32)[nH]1`, for which the inhibition in experiment [1] worked out at 49.5%; in experiment [2], 58.8%; in experiment [3], 4.58%.
On the same counts, the results for `CCCCC#Cc1cnc2nc(N)[nH]c(=O)c2n1` are 1.66%, 1.03% and 0.91%.
On the same counts, the results for `C[C@H](Cc1ccc(CCc2ccc(C[C@@H](C)NC[C@H](O)c3cccc(Cl)c3)cc2)cc1)NC[C@H](O)c1cccc(Cl)c1` are 59.1%, 10.7% and 58.5%.
